Data: PubChem BioAssay (NCATS)
Results filed as inconclusive are left out. Calls of active or inactive are those of the source. Unless noted, calls follow the shape of the dose curve; as a rule, active = well fitted curve in either direction with a large enough effect (not every such curve was filed as active); inconclusive = small, poorly fitted or top-dose-only effect, or another doubt; inactive = flat fitted curve, though single readings scatter.

How the values were obtained:
[1] = AP1 Signaling Pathway (AID 357); conditions: ME-180 AP-1-bla reporter, EGF-induced, beta-lactamase ratio, 5 h; at 17.2 µM (top of the series) unless noted;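 also: ME-180 reporter cells stimulated with EGF at its EC50 level; % is scaled to controls: 0 for no effect and ±100 for the full control effect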
In short: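 Modulation of EGF-driven AP-1 transcription was assessed with a beta-lactamase reporter in ME-180 cells. Compound and EC50 EGF were co-incubated 5 hours at 37 °C before 2.5-hour CCF4 loading at room temperature and dual-emission reading.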

[2] = NFAT Signaling Pathway (AID 444); conditions: Jurkat NFAT-bla M1, carbachol, beta-lactamase ratio, 5 h; at 17.2 µM (top of the series) unless noted;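 also: carbachol stimulus at about its EC50 of 1 µM final; % is scaled to controls: 0 for no effect and ±100 for the full control effect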
In short: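 Jurkat cells with NFAT-driven β-lactamase reporter and co-expressed M1 receptor, stimulated with carbachol (final 1 uM, ~EC50), compound titration, 5 h at 37 °C. CCF4 loaded 1 h at RT; 460/530 nm ratio gave %activity and AC50.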

[3] = Stat Signaling Pathway (AID 446);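 also: ME-180 cervical cancer cells given 40 pM IL-6 alongside compound; SIE-controlled beta-lactamase reporter measured as 460/530 nm FRET emission ratio; % is scaled to controls: 0 for no effect and ±100 for the full control effect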
In short: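 Reporter line: ME-180 cervical carcinoma, SIE-beta-lactamase. Treatment: compound with 40 pM IL-6, 5 hrs, 37 C, in low-serum OPTI-MEM with 10 mM HEPES pH 7.3. Detection: 460/530 nm fluorescence.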

[4] = target: Glucocorticoid receptor (Homo sapiens) (UniProt P04150); assay: GR-GFP Redistribution (AID 450;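 active = compounds whose dose series gives a full or clear partial fitted curve of increased nuclear translocation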; also: potency is read from the fitted curve at half-maximal effect); conditions: U2OS GR-GFP nuclear translocation, laser cytometry, 2 h
Glucocorticoid receptor (Homo sapiens), sequence (P04150 whole entry, looked up): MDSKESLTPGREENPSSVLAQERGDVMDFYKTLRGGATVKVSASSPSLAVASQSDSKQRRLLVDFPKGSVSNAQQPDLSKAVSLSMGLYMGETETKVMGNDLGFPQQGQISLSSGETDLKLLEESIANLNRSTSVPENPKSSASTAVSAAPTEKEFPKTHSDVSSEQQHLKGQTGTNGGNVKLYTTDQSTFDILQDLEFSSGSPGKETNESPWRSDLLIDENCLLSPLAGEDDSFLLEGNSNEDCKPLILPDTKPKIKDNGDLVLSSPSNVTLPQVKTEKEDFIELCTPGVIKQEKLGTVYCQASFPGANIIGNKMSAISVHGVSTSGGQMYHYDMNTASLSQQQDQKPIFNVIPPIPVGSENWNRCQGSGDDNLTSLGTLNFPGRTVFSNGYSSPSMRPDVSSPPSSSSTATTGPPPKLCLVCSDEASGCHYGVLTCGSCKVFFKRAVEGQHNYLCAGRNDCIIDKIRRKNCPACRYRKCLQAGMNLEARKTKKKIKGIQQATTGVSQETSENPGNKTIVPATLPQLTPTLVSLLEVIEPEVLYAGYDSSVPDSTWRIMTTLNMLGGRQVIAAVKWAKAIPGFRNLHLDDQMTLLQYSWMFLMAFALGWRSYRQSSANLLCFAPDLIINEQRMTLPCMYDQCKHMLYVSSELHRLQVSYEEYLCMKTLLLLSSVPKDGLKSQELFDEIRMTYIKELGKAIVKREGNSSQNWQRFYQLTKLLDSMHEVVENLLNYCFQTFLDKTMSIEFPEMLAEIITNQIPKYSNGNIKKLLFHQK

Nc1ncc(P(=S)(N2CCOCC2)N2CCOCC2)s1
inactive: activity change, negative = inhibition [1] 10.9% | activity change, negative = inhibition [2] 4.78% | outcome [3] | Potency [4] > 20.6 µM
